# Experimental data reported in PubChem BioAssay AID1220 (Sanford-Burnham Center for Chemical Genomics, 2008).
# Hit rate of the full screen: of about 190,000 compounds, about 1,300 (0.68%) were called active. The sample as a whole holds a higher share of actives than the screen did. Unmarked numbers belong to inactive results. Rule as the data show it: active = inhibition above about 50%; inactive = the rest.
# Molecular target: Mannose-6-phosphate isomerase (Homo sapiens) (UniProt P34949)
# Experiment: human PMI inhibitors, high substrate, primary screen, biochemical, fluorescence intensity, high mannose 6-phosphate (AID 1220)
# Conditions: recombinant PMI enzyme, coupled fluorescence intensity; at 20 µM; hits give high values
# Chain of Mannose-6-phosphate isomerase (Homo sapiens) (P34949 whole entry, looked up): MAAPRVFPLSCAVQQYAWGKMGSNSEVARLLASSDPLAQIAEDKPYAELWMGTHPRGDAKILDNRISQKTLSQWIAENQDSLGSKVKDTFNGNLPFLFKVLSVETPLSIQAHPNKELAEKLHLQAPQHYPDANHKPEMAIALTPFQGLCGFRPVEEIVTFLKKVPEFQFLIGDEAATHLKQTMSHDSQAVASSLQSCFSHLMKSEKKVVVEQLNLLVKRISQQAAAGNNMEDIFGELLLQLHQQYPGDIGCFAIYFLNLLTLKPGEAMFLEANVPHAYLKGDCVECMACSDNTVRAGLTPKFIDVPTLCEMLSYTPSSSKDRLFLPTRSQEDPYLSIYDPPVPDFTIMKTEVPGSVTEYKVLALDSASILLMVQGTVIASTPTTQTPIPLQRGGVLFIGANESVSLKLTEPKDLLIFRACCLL
row,Compound,inhibition
1,Cc1ccc(CN(c2ccc(C(=O)N3CCCC3)cc2)S(C)(=O)=O)cc1,-1.2%
2,CCOC1(NC(=O)c2ccccc2)C(C)=CC(=O)C=C1C,49.2%
3,Cc1ccc(/C=c2/sc3n(c2=O)CCCN=3)o1,-24.9%
4,Cc1ccnc(NC(c2cccnc2)c2ccc3cccnc3c2O)c1 (stereo unspecified),18%
5,C#Cc1ccc([C@H]2C=C(C(=O)O)O[C@@H](OCc3ccc(CO)cc3)C2)cc1,9.9%
6,O=[N+]([O-])c1ccc(N2CCCCC2)cc1N1CCOCC1,4.6%
7,COc1ccc(C(=O)N2CCN(Cc3cc(OC)c(O)c(OC)c3)CC2)cc1OC,61.1% (active)
8,Nc1ccc2nc(C3CCCCC3)[nH]c2c1,32.3%
9,O=C(NC(=S)Nc1cnc2ccccc2c1)c1ccccc1,10.3%
10,Cc1ccc(-n2nc(C(=O)O)c3ccccc3c2=O)cc1C,-1.7%
11,CN(Cc1cccnc1)C(=O)CC1C(=O)NCCN1Cc1ccc(-c2ccccc2)cc1 (stereo unspecified),8.9%
12,Cc1cc(Nc2ccccc2)nc(N2CCOCC2)n1,-4.3%
13,COc1ccc2c(c1)C(=O)/C(=C/C=C/c1ccccc1)CC2,33.4%
14,COc1cccc(-n2c(Cc3cc(=O)[nH]c(=O)[nH]3)nnc2SCC(=O)N2CCC(C)CC2)c1,3.3%
15,CN(C)c1ccc2c(c1)OC(N)=C(C#N)C2c1cccc(F)c1 (stereo unspecified),25.2%
16,O=C(O)C1=C[C@H](c2ccc(Br)cc2)C[C@H](OCCCCO)O1,-7.2%
17,CCOc1cc(N2CCOCC2)c(OCC)cc1NC(=O)CSc1nccc(C)n1,19.5%
18,Cc1ccc(S(=O)(=O)N2CCN(CC(=O)NC3CCCc4ccccc43)CC2)cc1C (stereo unspecified),13.8%
19,Cc1ccc2c(C)[nH]c(=O)cc2c1,8.1%
20,O=C(Cc1ccccc1[N+](=O)[O-])Nc1ccc2c(c1)OCO2,0%
21,N#C/C(=C\c1ccc(O)c([N+](=O)[O-])c1)c1nc2ccccc2s1,0.6%
22,O=C(Cn1cnc2sc(-c3ccccc3)cc2c1=O)NCc1ccccc1,-8.4%
23,CCC1Cc2c(nc(N)c3c(N)nc(N4CCOCC4)c(C#N)c23)O1 (stereo unspecified),61.5% (active)
24,CC(C)(C)NCC(O)COc1ccccc1C(C)(C)C (stereo unspecified),2.5%
25,CCOC(=O)Nc1sc2c(c1C(N)=O)CCC(C)C2 (stereo unspecified),-7.3%
26,OCC[C@@H]1C[C@@H](O)[C@H](O)[C@]2(CCCCO2)O1,0.7%

row,Compound,inhibition
1,Cc1ccc(C(=O)/C=C/c2c[nH]c3ccccc23)cc1,54.4% (active)
2,Cc1ccc(O)c(-c2cc(C(F)(F)F)[nH]n2)c1,3.7%
3,O=C(Cc1ccccc1F)NCC(c1ccco1)N1CCCCC1 (stereo unspecified),-5.8%
4,Cc1cc(NC(=O)CN2CCN(S(=O)(=O)c3ccc(Cl)cc3)CC2)no1,2.2%
5,CCn1ncc(NC(=S)Nc2ccc3c(c2)OCO3)c1C(N)=O,57.3% (active)
6,Cc1c(N=c2scc(-c3ccccc3)n2C)c(=O)n(-c2ccccc2)n1C,-10.5%
7,Brc1ccc(-c2ccc(/C=N/Nc3nc(N4CCOCC4)nc(N4CCOCC4)n3)o2)cc1,5.4%
8,CCc1ccc(NC(=O)c2c(C(=O)Nc3ccccc3)sc3nc(C)cc(=O)n23)cc1,-2.4%
9,CCCCNC(=O)N(C)c1nc2ccccc2s1,-3.1%
10,Oc1c(Br)cc(Cl)cc1C=Nc1ccc(N2CCOCC2)cc1,51.8% (active)
11,COc1cc([N+](=O)[O-])ccc1NC(=O)CCCOc1cccc(C)c1C,9.2%
12,COC(=O)c1ccccc1N/C=C1\CCc2c(c(C)nn2-c2ccccn2)C1=O,73.6% (active)
13,Cc1cc(NC(=O)NC2(C(F)(F)F)Oc3ccc(Cl)cc3O2)no1 (stereo unspecified),12.7%
14,CCN1CC=C2C(C#N)=C(N)C(C#N)(C#N)C(CCc3ccccc3)C2C1 (stereo unspecified),52.5% (active)
15,O=C(NC1CCCC1)C(c1cc2c(cc1[N+](=O)[O-])OCO2)N1CCCC1 (stereo unspecified),23.9%
16,Cc1noc(C)c1COC(=O)COc1ccc(C#N)cc1,-4.4%
17,Cc1cc(S(=O)(=O)Nc2ccc(N(C)C)cc2)c(C)s1,10.9%
18,COc1cc(OC)c2c(c1)OC(c1ccc(OC)c(OC)c1)C(O)C2=O (stereo unspecified),1.6%
19,COc1ccc(C(=O)/C=C/Nc2ccc([N+](=O)[O-])cc2)cc1,-10.3%
20,O=C(O)c1cc(S(=O)(=O)N2CCOCC2)ccc1N1CCOCC1,-9.3%
21,CSCCC(NC(=O)c1ccco1)C(=O)OCc1cc([N+](=O)[O-])cc2c1OCOC2 (stereo unspecified),5.4%
22,COc1cnc(-c2ccccn2)nc1Oc1ccccc1,12.7%
23,Cc1ccsc1/C=N/N=C1\C(=O)Nc2ccccc21,5.3%
24,CCOC(=O)C1CCN(c2c(NCc3ccc(C(=O)N(C)Cc4ccccc4)cc3)c(=O)c2=O)CC1,-6.2%
25,CC(C)c1ccc(NC(=S)Nc2ccc3cn[nH]c3c2)cc1,46.1%
26,O=C1/C(=C\c2ccco2)SC(=S)N1c1ccc(O)cc1,39.1%

row,Compound,inhibition
1,Cc1cccc(C=Nc2ccc3c4c(cccc24)CC3)c1O,45.4%
2,CC(=O)c1cc2c(C)c(C(=O)c3ccccc3)oc2cc1O,8.2%
3,O=C(Cc1ccc(Cl)cc1)Nc1cccc(S(=O)(=O)Nc2ccccc2F)c1,10.4%
4,CN(c1ccc(O)cc1)c1nc(-c2ccccc2)cs1,25.1%
5,CC(=O)NC(c1ccccc1)c1cc([N+](=O)[O-])c2cccnc2c1O (stereo unspecified),58% (active)
6,CCC(=O)NC(c1cccs1)c1ccc2cccnc2c1O (stereo unspecified),49.8%
7,Cc1ccc2ncccc2c1N,63.7% (active)
8,O=C(CN1C2CCCC1CC(NC(=O)c1ccccc1)C2)Nc1nccs1 (stereo unspecified),-12.4%
9,COc1cc(OC)c(C2C(C#N)=C(N)Oc3cc(C)n(CCCN4CCOCC4)c(=O)c32)cc1OC (stereo unspecified),61.6% (active)
10,N#Cc1nc(-c2cccs2)oc1NCC1CCCO1 (stereo unspecified),0.2%
11,CC(=O)n1cc([C@H]2C=C(C(=O)NCc3ccccc3)O[C@@H](OCCCCO)C2)c2ccccc21,46.3%
12,O=C(/C=C/c1ccc(Br)o1)NCCCN1CCOCC1,-2.7%
13,COCCOCCn1c(CCCO)nc2ccccc21,-2.6%
14,CCCCN(CC)C(=O)Cc1ccc(Br)cc1,6.7%
15,Cc1ccc(Oc2ccc(Cl)cc2N)cc1,-7.7%
16,CC(C)CCN1CCN(C2CCN(c3ccccc3)CC2)CC1CCO (stereo unspecified),7%
17,O=C(CCCCCn1c(=S)[nH]c2ccccc2c1=O)NCc1ccc2c(c1)OCO2,-9.7%
18,CNc1nc(-c2ccccc2)cc(C)c1S(C)(=O)=O,56% (active)
19,CCC(=O)Nc1cc(Cl)ccc1C(=O)O,-13.8%
20,O=C1Nc2ccc(S(=O)(=O)N3CCCC3)c3ccc(S(=O)(=O)N4CCCC4)c1c23,32.5%
21,CCCn1c(/N=C/c2cc(OC)ccc2O)nc2ccccc21,13.5%
22,C=CCNc1cc(N2CCCC2)ccc1[N+](=O)[O-],51.8% (active)
23,CC1=C(C#N)c2nc(N)c(C#N)c(C)c2/C1=C\c1ccc(-c2ccccc2C(=O)O)o1,10.6%
24,Nc1cc(=O)[nH]c(SCC(=O)Nc2cccc(Cl)c2Cl)n1,4.4%
25,CC(C)CCNC(=O)C(NS(=O)(=O)c1ccc2c(c1)c(=O)n(C)c(=O)n2C)c1ccccc1 (stereo unspecified),-11.2%
26,O=C(Cc1c(O)c2ccccc2[nH]c1=O)NC1CCCCCC1,5.7%

row,Compound,inhibition
1,Cc1nn(CC(=O)Nc2sc3c(c2C#N)CCC(C(C)(C)C)C3)c(C)c1[N+](=O)[O-] (stereo unspecified),21%
2,COc1ccc(C(=O)Cn2c(Br)nc3c2c(=O)n(C)c(=O)n3C)cc1,-3%
3,CCN(CC)c1ccc(/C=C2/SC(=O)N(C(C)C)C2=O)o1,51.9% (active)
4,N#CCCn1cc(C(=O)N2CCOCC2)c(-c2ccc3c(c2)OCCO3)n1,5.1%
5,Cc1cc(NC(=O)COc2ccccc2C)no1,-5.2%
6,COc1ccccc1-n1c(C)c2c(OC)cccc(=O)c2c1C,54.7% (active)
7,CC(=O)N=Cc1c(C)c(C#N)c(=O)n(C)c1O,53% (active)
8,O=C(NC(=S)Nc1cccc2cnccc12)c1ccccc1,54.7% (active)
9,CN1C(=O)/C(=C\C=C2/CCCN2C)N(C)C1=S,30.5%
10,COc1cc2c(cc1NCc1ccccn1)oc1ccccc12,56.9% (active)
11,Nc1n[nH]c(-c2ccccc2[N+](=O)[O-])n1,-2.3%
12,Clc1cc(Cl)cc(C2=NCCC(c3ccccc3)O2)c1 (stereo unspecified),15.6%
13,CCC(=O)Nc1cc2c(C)cc(=O)oc2cc1C,-14.2%
14,O=C(COC(=O)COc1ccccc1)Nc1ccccc1OC(F)F,-0.8%
15,CCOC(=O)c1c(-c2ccco2)csc1NC(=O)CSc1nnc(N)s1,9.8%
16,Cc1ccc(SCCC(=O)NCCSCc2ccccc2C)cc1,8.3%
17,O=C(CNc1cccc2ccccc12)N/N=C/c1cccc(Oc2ccccc2)c1,51.8% (active)
18,CCN1CCc2c(C#N)c(N3CCOCC3)nc(N3CCOCC3)c2C1,-3%
19,CC1(C)CC(=O)C(C2c3ccccc3S(=O)(=O)c3ccccc32)C(=O)C1,-5.8%
20,Cc1c(-n2cc(C(=O)O)c(=O)c3cc(F)c(N4CCCC4)c(F)c32)c(=O)n(-c2ccccc2)n1C,16%
21,CC(=O)Nc1ccc(NC(=O)Cn2c(=O)n(-c3ccc(F)cc3)c(=O)c3oc4ccccc4c32)cc1,-9.8%
22,NNc1ccc2c(C(F)(F)F)cc(C(F)(F)F)nc2n1,-7.7%
23,CC[n+]1c(/C=C/N(C)c2ccccc2)oc2ccc(Cl)cc21,51.8% (active)
